Assay results from ChEMBL document CHEMBL3988442, “University of Dundee, Small-Polar-MMV Screening Library” (2021).
The whole screen tested about 48,000 compounds, of which about 13,000 (27%) showed an effect of 50% or more. This is one part of the list.

These molecules were tested on Wolbachia pipientis (assay: Anti-Wolbachia Cell-Based Screen). Conditions: 5 µM.
Type: functional
Set-up: scale not given: in the data most compounds retested in dose-response had high values

Row | SMILES | Percent Effect
1 | CC(=O)N1N=C(c2cccs2)OC1C(=O)NCc1ccc(C)o1 (configuration not stated) | 124.5%
2 | Cc1ccc(S(=O)(=O)NCc2cccc(C(=O)N3CCCC3)c2)cc1F | 110.6%
3 | CC(O)c1cccc(N2CCC3(CCC(=O)N(C4CCCC4)C3)CC2)n1 (configuration not stated) | 47.1%
4 | COCCN(CCOC)C(=O)c1ccn(-c2ccc3ccccn23)n1 | 3.271%
5 | COCCN1CCc2cc(C(=O)N(C)C)c(NCC3CC3)nc2CC1.O=C(O)C(F)(F)F.O=C(O)C(F)(F)F | 1.501%
6 | Cc1csc(NC(=O)CN2CCC(c3ccnn3CCO)CC2)n1 | -8.035%
7 | CCS(=O)(=O)c1ccc(N2CCC(NC(=O)NC(C)CO)CC2)cc1 (configuration not stated) | 0.3155%
8 | CC1Cc2ccccc2N1Cc1occc1C(=O)NCC(=O)N(C)C (configuration not stated) | -8.438%
9 | Cc1ccc(N(C)S(=O)(=O)c2cc(C(=O)O)cs2)c(C)c1 | 115%
10 | Cc1ccc(C(=O)N2CCC3(CC2)c2ccccc2[C@@H](N)[C@@H]3O)cc1F | -5.913%
11 | CN(C)C(=O)c1cccc(NC(=O)N(CCO)Cc2ccsc2)c1 | 5.648%
12 | CN(Cc1ccco1)Cc1ccccc1CNC(=O)c1cnccn1 | 7.808%
13 | O=C(CN1CCOC1=O)N1CC[C@@H](c2ccc3ccccc3c2)[C@H](O)C1 | 1.475%
14 | Cc1nn(C)c(Cl)c1C1CCCN1C(=O)c1cc[nH]n1 (configuration not stated) | -2.963%
15 | CCc1c(C(=O)N2CCN(c3cnccn3)CC2)cnn1C(C)(C)C | 78.79%
16 | CC1(C)CN(C(=O)CCc2nc(-c3ccncc3)no2)CCO1 | 17.48%
17 | O=C(COc1coc(CN2CCCCC2)cc1=O)Nc1ccccc1Cl | 12.81%
18 | CCN1CCN(Cc2nc(CCc3ccccc3)n[nH]2)CC1 | 14.2%
19 | CCn1cnnc1CNC(=O)N1CCN(Cc2ccsc2)CC1 | 120.4%
20 | CS(=O)(=O)N1CCC(CSc2ccccc2)C1 (configuration not stated) | 7.413%
21 | O=C(c1ccncc1)N1CCCC(c2cc(C(F)F)n3ncnc3n2)C1 (configuration not stated) | 88.08%
22 | COc1ncccc1C1CC(=O)NCc2nc3sccn3c21 (configuration not stated) | -19.07%
23 | Cc1cc(CC(C)NC(=O)Cc2cc(F)ccc2C)[nH]n1 (configuration not stated) | -12.96%
24 | O=C(NCc1ccco1)N1CCCCC1c1nc(C2CC2)no1 (configuration not stated) | 74.85%
25 | Cc1cc(C(=O)N2C[C@H]3CC[C@@H]2CN(Cc2ccccn2)C3)nc(N)n1 | 2.343%
26 | CCc1noc(CC)c1CC(=O)N1CCN(C(=O)C2CCCC2)CC1 | -21.61%

Row | SMILES | Percent Effect
27 | COc1ccc(Oc2ccc(C(F)(F)F)cn2)cc1CN1CCCC1 | -1.522%
28 | Cc1nc(-c2ccc(CNS(=O)(=O)N(C)C)cc2)ccc1C(N)=O | 115%
29 | COc1cccc(CN2CCCCC2Cn2nc(C)nc2C)c1 (configuration not stated) | 129.9%
30 | COCCN(CCN(C)C)C(=O)NC1CCc2ccccc2C1 (configuration not stated) | -2.569%
31 | O=C(CN1CCOC1=O)N(Cc1ccccc1)Cc1nccs1 | 101.3%
32 | COc1ccccc1OC1CCN(C(=O)CCCn2ccnc2)CC1 | 6.898%
33 | CN(C)c1ncc(-c2cc(C(=O)NCCO)n(CC3CC3)c2)cn1.O=C(O)C(F)(F)F | 116.5%
34 | CCN(CC)CCN(CC(C)C)c1cc(C(F)(F)F)nc2ncnn12 | -0.1585%
35 | O=C(CCn1cncn1)N1CCCC1c1noc(C2CC2)n1 (configuration not stated) | 89.8%
36 | CCc1noc(C)c1C(=O)N1CCC2(CCCN(CC(C)(C)C)C2=O)C1 (configuration not stated) | 101.6%
37 | Cc1ccc(-c2nnc(CN3CC[C@H](CO)[C@@H](O)C3)o2)n1C | -9.968%
38 | CCc1ccc(C2COCCN2C(=O)Nc2ccc(C#N)cc2)o1 (configuration not stated) | -6.805%
39 | COCCCN(C)S(=O)(=O)c1ccc(C(F)(F)F)cc1C#N | 0.354%
40 | Cc1cc(C(=O)N2CCCC2CN2CCCC2)no1 (configuration not stated) | 0.09079%
41 | O=C(C1CCC1)N1CCCC(c2ccnc(Nc3cnccn3)n2)C1 (configuration not stated) | 48.97%
42 | CCc1cc(NC2CCN(S(C)(=O)=O)CC2)n2nc(C)c(C)c2n1 | -8.298%
43 | CCn1c(C)nnc1CN(C)C1CCN(CCc2cccs2)C1 (configuration not stated) | -15.8%
44 | CC1CCN(c2cc(CCC3CCCN3)ncn2)CC1.Cl (configuration not stated) | 81.62%
45 | CN(Cc1cccc(C(F)(F)F)c1)Cc1nc(-c2cnccn2)no1 | -14.23%
46 | CN(C)S(=O)(=O)N1CCCC1CC(=O)c1cccs1 (configuration not stated) | -13.45%
47 | Cc1cc(NC(C)C(=O)N2CCN(c3ncccn3)CC2)ccc1F (configuration not stated) | -7.766%
48 | COCCN(C/C=C/c1ccccc1)Cc1[nH]cnc1C | 0.6053%
49 | O=C(CCc1ccccc1)N1CCN(C(=O)c2ccc[nH]2)CC1 | 0.009024%
50 | CN(C)CCOCc1nnc2n1CCN(c1cnccn1)CC2 | 1.736%
51 | Cc1nc(N(C)C)nc2c1COCC21CCN(C(=O)NC(C)C)C1 (configuration not stated) | 14.65%
52 | O=C(CC1CCN(CCc2ccccc2)CC1)N1CCCOCC1 | 161.2%

Row | SMILES | Percent Effect
53 | O=S(=O)(c1ccc(Cl)s1)N1CCCC(c2ncc[nH]2)C1 (configuration not stated) | 4.292%
54 | Cc1ccc(=O)n(CC2(O)CCN(Cc3cnn(C)c3)CC2)n1 | 99.25%
55 | CCN(C)S(=O)(=O)N1CCCC1CC(=O)c1cccs1 (configuration not stated) | 13.08%
56 | CC(C)OCCCNC(=O)N(C)C(C)c1ccc(-n2cncn2)cc1 (configuration not stated) | -7.098%
57 | CS(=O)(=O)N1CCOC2(CCCN(c3ncc(F)cn3)C2)C1 (configuration not stated) | 0.4401%
58 | CCc1nc(CN2CCCC(NCc3cnn(C(C)(C)C)c3)C2)no1 (configuration not stated) | -2.673%
59 | O=C(c1cnccn1)N1CCCC(c2cccc(-n3ccnc3)n2)C1 (configuration not stated) | 132.1%
60 | C[C@@H]1CN(C(=O)c2ccc(C#N)nc2)C[C@@]1(O)C1CC1 | -20.15%
61 | CCN(CC)C1(Cc2cc(-c3ccccn3)on2)COC1 | -7.749%
62 | O=C(c1ccc(Cl)cn1)N1CCC(COCc2ccccc2)C1 (configuration not stated) | 7.677%
63 | O=C(Nc1ccc(CCN2CCC(O)CC2)cc1)Nc1cccnc1 | -10.88%
64 | c1cc(CNCCC2CCCO2)ccn1 (configuration not stated) | -4.656%
65 | Cc1ccc(S(=O)(=O)N2CCCCC(N3CCN(C)CC3)C2)cc1F (configuration not stated) | -10.96%
66 | Nc1nc(CN2CCN(c3nccs3)CC2)cs1 | -10.1%
67 | CC1CN(C(=O)CN(Cc2ccco2)Cc2cccs2)CCO1 (configuration not stated) | 127.8%
68 | O=C(O)CC(O)(CC(=O)O)C(=O)O.O[C@]1(c2ccccn2)CC[C@@H]2CN(Cc3cccc4ncccc34)C[C@@H]21 | -10.13%
69 | CC(C)NC(=O)CC(C)NCc1cc(Cl)ccc1F (configuration not stated) | 1.096%
70 | Cc1cc(NCC(=O)N(C)C(C)c2cccs2)c(C(N)=O)cc1F (configuration not stated) | -3.325%
71 | CC(C)c1nnc(N2C[C@@H](CN(C)CCO)[C@@H](CO)C2)s1 | -2.617%
72 | CCc1cc(C(=O)N2CCC(C3CCN(c4ncccn4)CC3)C2)on1 (configuration not stated) | -2.788%
73 | Cn1ccc(C(=O)N2CCOC3(COCCN(CC4CC4)C3)C2)n1.O=C(O)C(F)(F)F (configuration not stated) | 108.5%
74 | Cc1ccc(=O)n(CC2(O)CCN(Cc3cnc(C)nc3)CC2)n1 | -9.776%
75 | CNC(=O)C1CC2(CCN(C(=O)c3csnn3)CC2)c2ccccc21 (configuration not stated) | -5.077%
76 | CCC(=O)Nc1ccc2c(c1)C1(CCOCC1)CN2CCF.O=C(O)C(F)(F)F | 102.7%
77 | Cc1cc(CN(C)C(=O)NC2CCS(=O)(=O)C2)no1 (configuration not stated) | 4.321%
78 | COc1c(CNCc2nnc3n2CCCCC3)c(C)nn1C.Cl | -7.415%

Row | SMILES | Percent Effect
79 | Cc1c(Cl)cc(C(=O)NCCc2ncnn2C)cc1Cl | -11.54%
80 | CC(C)c1noc(CN(Cc2ccccc2F)C2CC2)n1 | 5.507%
81 | Cc1ccc(-n2nnc(C(=O)NCC(F)(F)F)c2C2CC2)cc1 | 125.2%
82 | O=C(c1cc(-c2cccs2)on1)N1CCCCC1Cn1cccn1 (configuration not stated) | 91.35%
83 | COc1ccc(N2CCN(CC[C@H](O)c3ccccc3)CC2=O)cc1 | -22.52%
84 | CC(=O)N1[C@H](Cn2cncn2)C[C@@H]2CN(CC3CC3)CC[C@@H]21.O=C(O)C(F)(F)F | -0.2509%
85 | CCCc1cc(CNC2CCN(c3cc(C)nc(N)n3)CC2)on1 | 82.71%
86 | CC(C)(C)n1cc(CNC2CCN(C(=O)c3ccncc3)CC2)cn1 | -2.234%
87 | Cc1cc(S(=O)(=O)NC(C)(C)CN)c(F)cc1F.Cl | 112.3%
88 | Cc1cccc(-n2cc(C(=O)N3CCCC(n4cccn4)C3)nn2)c1 (configuration not stated) | 4.017%
89 | c1cncc(-c2nnc([C@H]3CCN(CC4CCCCC4)C3)o2)c1 | 11.75%
90 | CC(C)(C)CNS(=O)(=O)C1CS(=O)(=O)c2ccccc21 (configuration not stated) | -2.538%
91 | CCC1CN(c2cnn(-c3ccccc3)c(=O)c2Cl)CCO1 (configuration not stated) | 4.552%
92 | CC1COCCN1C(=O)c1cccc(OCc2cscn2)c1 (configuration not stated) | -3.154%
93 | COCCNc1nc2c(c(NCc3cnc(C)cn3)n1)CCNCC2 | -9.122%
94 | CCc1noc(CS(=O)(=O)Cc2ccccc2C)n1 | 2.156%
95 | Nc1nc(CCC(=O)N2CCOC(CC3CCCCC3)C2)cs1 (configuration not stated) | -4.495%
96 | Cc1nc(CNC(=O)Nc2ccc(N(C)C)nc2)sc1C | -4.03%
97 | Cc1nn(CCC(=O)N2CCN(Cc3cnn(C)c3C)CC2)c(C)c1Br | 118.1%
98 | O=C(NC1CC1)N1CC[C@H]2[C@H]1CCN2c1nncs1.O=C(O)C(F)(F)F | 6.883%
99 | CC(=O)NCCC(=O)N(C/C=C/c1ccccc1)CCO | 2.612%
100 | Brc1ccc(C2(NCc3noc(C4CC4)n3)CCC2)cc1 | 4.263%
101 | Cc1nc2ccccc2n1Cc1cc(C(=O)NC2CCOC2)no1 (configuration not stated) | 107.5%
102 | O=C1CC(c2ncc(-c3ccc4c(c3)OCCO4)[nH]2)CN1C1CC1 (configuration not stated) | -4.884%
